AHR activator – activates the human aryl hydrocarbon receptor; AHR-responsive luciferase reporter cells, luminescence; activation, % at 5 µM; 320,000 compounds, 2.5% hits; AID 2796; in the data active = activation above about 47%;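 note: 0% = vehicle wells and 100% = reference agonist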
Target sequence (P35869 whole entry, looked up): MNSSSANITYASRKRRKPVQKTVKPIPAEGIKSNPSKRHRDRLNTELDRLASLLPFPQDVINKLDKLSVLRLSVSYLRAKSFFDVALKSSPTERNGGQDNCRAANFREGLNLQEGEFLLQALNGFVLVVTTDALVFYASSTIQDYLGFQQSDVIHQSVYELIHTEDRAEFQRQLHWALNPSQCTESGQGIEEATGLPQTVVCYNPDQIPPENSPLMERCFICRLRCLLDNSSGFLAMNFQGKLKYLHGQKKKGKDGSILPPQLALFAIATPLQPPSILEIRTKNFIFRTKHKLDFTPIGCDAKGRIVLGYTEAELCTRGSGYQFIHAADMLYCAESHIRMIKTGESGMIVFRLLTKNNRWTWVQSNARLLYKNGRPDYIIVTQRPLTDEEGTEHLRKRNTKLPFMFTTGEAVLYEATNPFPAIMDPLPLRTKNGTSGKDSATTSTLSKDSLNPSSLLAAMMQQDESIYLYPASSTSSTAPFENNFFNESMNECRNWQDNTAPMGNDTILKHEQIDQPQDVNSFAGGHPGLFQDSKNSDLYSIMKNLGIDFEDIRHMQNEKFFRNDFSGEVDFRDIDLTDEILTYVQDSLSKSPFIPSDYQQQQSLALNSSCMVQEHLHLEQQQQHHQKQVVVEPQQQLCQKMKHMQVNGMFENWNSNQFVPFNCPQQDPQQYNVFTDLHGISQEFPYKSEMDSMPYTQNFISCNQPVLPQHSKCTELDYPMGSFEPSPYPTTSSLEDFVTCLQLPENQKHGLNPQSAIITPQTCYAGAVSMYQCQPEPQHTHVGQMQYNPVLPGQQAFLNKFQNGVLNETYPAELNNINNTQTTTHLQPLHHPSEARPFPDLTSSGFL
DAX1 inh-1 – DAX1 (NR0B1) inhibition, primary screen | HEK293T StAR-luciferase reporter, SF-1/DAX-1 repression relief | inhibition, % at 6.8 µM | 370,000 compounds, 1.1% hits;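 active = inhibition above the mean over all tested compounds plus 3 SD, cut at about 3.6% in these data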;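 note: 0% = DAX-1 cells with DMSO and 100% = cells lacking DAX-1 with DMSO; higher inhibition means more luminescence from relief of DAX-1 repression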
DAX1 inh-2 – inhibits human nuclear receptor DAX1; P51843; HEK293 Gal4-DAX1 luciferase reporter, luminescence; inhibition, % at 6.75 µM; 340,000 compounds, 0.99% hits; AID 504766;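 active = inhibition above the mean over all tested compounds plus 3 SD, cut at about 4.2% in these data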;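 note: 0% = DAX1-transfected cells with DMSO and 100% = empty-vector control cells with DMSO; inhibition shows as a rise in luminescence from relieved DAX1 repression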
hcDAF-12 act – activates DAF-12 receptor from parasite H. contortus. HEK293 hcDAF-12 lit1-tk-luc reporter, luminescence; 0% DMSO, 100% Δ7-dafachronic acid. activation, % at 6.8 µM. 370,000 compounds, 1.4% hits. AID 652067;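 active = activation above the mean of all tested compounds plus 3 SD, cut at about 5.5% in these data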;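 note: 100% = response to 3 µM Δ7-dafachronic acid high control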
hgDAF-12 ag – agonists of H. glycines DAF-12 nuclear receptor; HEK293 GAL4-hgDAF12 UAS-luciferase reporter, agonist luminescence; normalized to butyrate control; activation, % at 6.8 µM; 370,000 compounds, 1.8% hits; AID 687014;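 active = activation above a cutoff set at the mean of all screened compounds plus 3 SD, cut at about 10% in these data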;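 note: 0% = DMSO wells and 100% = sodium butyrate wells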
ssDAF-12 act – activators of S. stercoralis DAF-12 nuclear receptor; activation, % at 6.8 µM; 370,000 compounds, 1% hits; HEK293 ssDAF-12/GRIP1 lit1-tk-luc reporter, luminescence; % of 3 µM dafachronic acid response;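 active = activation above the mean over all tested compounds plus 3 SD, cut at about 0.9% in these data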;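 note: 0% = DMSO-only wells and 100% = 3 µM delta7-dafachronic acid wells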
* marks the source's active call; other numbers are inactive results. This is a sample that favours compounds with a hit; in the whole collection about 5.7% have one here.

What do the screens show for `COC(CNC(=O)c1ccc2c(c1)ncn2C1CCCCCC1)OC`?
AHR activator: -2.1; DAX1 inh-1: -1.1; DAX1 inh-2: -1.2; hcDAF-12 act: -2.0; hgDAF-12 ag: -1.8; ssDAF-12 act: -1.1

Results for COc1ccc(-c2csc(NC(=O)C3=COCCO3)n2)c(OC)c1 ?
AHR activator: 19.7; DAX1 inh-1: 3.9*; DAX1 inh-2: 0.2; hcDAF-12 act: 0.3; hgDAF-12 ag: 4.5; ssDAF-12 act: 0.2

How did N=c1n(CC(=O)c2ccc([N+](=O)[O-])cc2)c2ccccc2n1Cc1ccccc1 do in these assays?
AHR activator: 1.9; DAX1 inh-1: 0.1; DAX1 inh-2: 0.9; hcDAF-12 act: 2.5; hgDAF-12 ag: 4.7; ssDAF-12 act: -1.0

What do the screens show for `CC1CCCN(S(=O)(=O)c2ccc(NC(=O)C3CCN(C(=O)c4ccco4)CC3)cc2)C1` (configuration not stated)?
AHR activator: -0.8; DAX1 inh-1: -0.2; DAX1 inh-2: -0.5; hcDAF-12 act: -3.5; hgDAF-12 ag: -1.7; ssDAF-12 act: -0.2

Results for CC(C)c1ccccc1NC(=O)COC(=O)COc1ccccc1[N+](=O)[O-] ?
AHR activator: 0.5; DAX1 inh-1: -0.5; DAX1 inh-2: 2.8; hcDAF-12 act: -1.3; hgDAF-12 ag: 2.5; ssDAF-12 act: 1.9*

Results for O=[N+]([O-])c1cccc(-c2nc(-c3ccccc3)c(-c3cccs3)[nH]2)c1 ?
AHR activator: 23.5; DAX1 inh-1: -1.8; DAX1 inh-2: -0.7; hcDAF-12 act: -0.7; hgDAF-12 ag: -1.6; ssDAF-12 act: -1.1

What do the screens show for `O=C(CSc1nnc(NC(=O)c2c(F)cccc2F)s1)NC1CC1`?
AHR activator: 1.4; DAX1 inh-1: 0.0; DAX1 inh-2: -1.0; hcDAF-12 act: 0.2; hgDAF-12 ag: 0.7; ssDAF-12 act: -0.6

Results for CC(C)c1cc(C(=O)NCCc2ccccc2)no1 ?
AHR activator: 2.8; DAX1 inh-1: 2.9; DAX1 inh-2: 7.4*; hcDAF-12 act: 4.5; hgDAF-12 ag: 5.6; ssDAF-12 act: 0.9

Results for O=C(Nc1ccccc1)Nc1cnccn1 ?
AHR activator: 19.3; DAX1 inh-1: 0.3; DAX1 inh-2: 0.6; hcDAF-12 act: -0.5; hgDAF-12 ag: 0.6; ssDAF-12 act: -1.1

What do the screens show for `CCOC(=O)CC[C@H]1CC[C@]2(CCCN(C(=O)c3ccc4ccccc4n3)C2)O1`?
DAX1 inh-1: -0.5; hcDAF-12 act: 0.4; hgDAF-12 ag: -0.6; ssDAF-12 act: -1.4

What do the screens show for `CCOc1ccc2cc(C#N)c(SCC(=O)N3CCOCC3)nc2c1`?
AHR activator: 11.3; DAX1 inh-1: 2.7; DAX1 inh-2: 2.6; hcDAF-12 act: 2.7; hgDAF-12 ag: 10.6*; ssDAF-12 act: 0.4

What do the screens show for `Cc1ccc(OCc2ccc(C(=O)NN)o2)cc1C`?
AHR activator: 63.5*; DAX1 inh-1: 0.2; DAX1 inh-2: 2.2; hcDAF-12 act: 1.3; hgDAF-12 ag: 1.5; ssDAF-12 act: -0.9

Results for COc1ccc(-c2nc3nc(C)cc(C)n3n2)cc1 ?
AHR activator: 42.5; DAX1 inh-1: 1.1; DAX1 inh-2: 1.5; hcDAF-12 act: 5.7*; hgDAF-12 ag: 3.3; ssDAF-12 act: -0.5

What do the screens show for `N=c1oc2ccccc2cc1C(=O)Nc1ccccc1`?
AHR activator: 9.3; DAX1 inh-1: 1.8; DAX1 inh-2: 3.9; hcDAF-12 act: 5.9*; hgDAF-12 ag: 12.9*; ssDAF-12 act: -0.3

What do the screens show for `COc1ccc(Nc2nc(N)nc(C(F)(F)F)n2)c(OC)c1`?
AHR activator: 76.0*; DAX1 inh-1: -0.1; DAX1 inh-2: 1.1; hcDAF-12 act: 0.7; hgDAF-12 ag: 0.5; ssDAF-12 act: -1.4

What do the screens show for `CCCS(=O)(=O)N1CCN(C2CCC(C)CC2)CC1` (configuration not stated)?
AHR activator: 0.2; DAX1 inh-1: -0.8; DAX1 inh-2: 5.7*; hcDAF-12 act: -0.7; hgDAF-12 ag: -2.0; ssDAF-12 act: -1.7

What do the screens show for `CCOc1cc(C(=O)N(C)CC(=O)Nc2cccc(F)c2)ccc1OCC(=O)N1CCCCC1`?
AHR activator: 16.2; DAX1 inh-1: -0.9; DAX1 inh-2: -1.4; hcDAF-12 act: 3.6; hgDAF-12 ag: 2.6; ssDAF-12 act: 1.3*

What do the screens show for `CCc1nc2nc(C)c(NS(=O)(=O)c3ccc(CC(C)C)cc3)c(=O)n2[nH]1`?
AHR activator: 2.8; DAX1 inh-1: 0.5; DAX1 inh-2: -0.5; hcDAF-12 act: -2.0; hgDAF-12 ag: 3.0; ssDAF-12 act: -0.8

Results for COc1ccccc1CC(=O)Nc1ccc([N+](=O)[O-])cc1O ?
AHR activator: 30.3; DAX1 inh-1: -0.3; DAX1 inh-2: 5.9*; hcDAF-12 act: 1.0; hgDAF-12 ag: -1.4; ssDAF-12 act: -0.3

What do the screens show for `CC(C)NCc1nnc(-c2ccc(Cl)cc2)o1`?
AHR activator: 5.0; DAX1 inh-1: 0.9; DAX1 inh-2: -0.2; hcDAF-12 act: 0.1; hgDAF-12 ag: -1.2; ssDAF-12 act: -1.8

How did CCn1c(C(=O)OC)cc2c1ccn2-c1ccc(F)cc1 do in these assays?
AHR activator: 38.9; DAX1 inh-1: 0.7; DAX1 inh-2: 2.4; hcDAF-12 act: 1.8; hgDAF-12 ag: 13.2*; ssDAF-12 act: 0.1

What do the screens show for `COc1ccc2nc(NC(=O)C3CCN(S(=O)(=O)c4cccs4)CC3)sc2c1`?
AHR activator: 2.3; DAX1 inh-1: -2.0; DAX1 inh-2: 0.7; hcDAF-12 act: -3.2; hgDAF-12 ag: -4.2; ssDAF-12 act: -2.4

How did COCCn1c(SCC(=O)N2CC(C)OC(C)C2)nc2c([nH]c3ccccc32)c1=O (configuration not stated) do in these assays?
AHR activator: 29.8; DAX1 inh-1: 1.2; DAX1 inh-2: 0.1; hcDAF-12 act: 5.9*; hgDAF-12 ag: 3.7; ssDAF-12 act: 0.3

What do the screens show for `O=C(/C=C/c1ccco1)c1cccnc1`?
AHR activator: 0.1; DAX1 inh-1: -0.2; DAX1 inh-2: 2.3; hcDAF-12 act: 0.0; hgDAF-12 ag: -1.9; ssDAF-12 act: -1.1

How did COc1ccc(Nc2nc3ccc(OC)cc3s2)cc1 do in these assays?
AHR activator: -2.7; DAX1 inh-1: 1.2; DAX1 inh-2: 1.1; hcDAF-12 act: 0.1; hgDAF-12 ag: 12.1*; ssDAF-12 act: -1.2

How did COc1ccccc1Cc1c(-c2ccc(OC)c(OC)c2)nc2c3ccccc3ccn12 do in these assays?
DAX1 inh-1: -2.8; hcDAF-12 act: 2.8; hgDAF-12 ag: -1.1; ssDAF-12 act: -0.7

What do the screens show for `CC1(C)C2CC=C(/C=N/NC(=S)Nc3cccnc3)C1C2` (configuration not stated)?
AHR activator: 65.1*; DAX1 inh-1: -0.3; DAX1 inh-2: 0.3; hcDAF-12 act: 0.7; hgDAF-12 ag: -4.1; ssDAF-12 act: 1.0*

Results for CCOc1ccc(C(=O)OCC(=O)Nc2ccc(SC(F)F)cc2)cc1OCC ?
AHR activator: 2.4; DAX1 inh-1: -0.1; DAX1 inh-2: -1.2; hcDAF-12 act: -2.9; hgDAF-12 ag: -0.8; ssDAF-12 act: -0.5

From PubChem
